# Source: PubChem
# TDP1 block: qHTS Assay for Inhibitors of Tyrosyl-DNA Phosphodiesterase (TDP1); 350,000 tested, 0.28% active; Potency, µM (doses to about 130 µM), most hits filed as inhibitors; recombinant TDP1, AlphaScreen DNA substrate cleavage; further: nearly all actives have a fitted effect of over 40% in size
# Target sequence (Q9NUW8 whole entry, looked up): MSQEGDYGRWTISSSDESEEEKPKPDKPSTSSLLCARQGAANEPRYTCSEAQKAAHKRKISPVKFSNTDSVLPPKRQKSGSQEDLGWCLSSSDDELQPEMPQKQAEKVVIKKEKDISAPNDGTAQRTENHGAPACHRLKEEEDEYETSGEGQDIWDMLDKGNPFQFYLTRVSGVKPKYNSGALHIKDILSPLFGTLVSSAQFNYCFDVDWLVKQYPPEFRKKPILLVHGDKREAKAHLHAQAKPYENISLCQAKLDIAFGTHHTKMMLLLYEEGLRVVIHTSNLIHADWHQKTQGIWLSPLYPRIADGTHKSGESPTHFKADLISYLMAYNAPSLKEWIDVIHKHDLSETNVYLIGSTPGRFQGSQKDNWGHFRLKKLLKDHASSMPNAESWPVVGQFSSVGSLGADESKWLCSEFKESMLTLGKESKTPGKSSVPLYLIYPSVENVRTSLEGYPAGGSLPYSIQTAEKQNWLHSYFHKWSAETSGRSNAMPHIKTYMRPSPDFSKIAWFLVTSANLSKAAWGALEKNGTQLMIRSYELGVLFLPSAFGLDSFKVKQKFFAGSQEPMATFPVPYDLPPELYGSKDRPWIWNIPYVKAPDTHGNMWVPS
#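 Signal: AlphaScreen proximity between streptavidin donor and anti-FITC acceptor beads on intact substrate. Reaction: Tdp1 1 nM, substrate 15 nM final, 5 min RT after 15 min compound preincubation.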
# IL1B secr inh: qHTS for Inhibitors of Inflammasome Signaling: IL-1-beta AlphaLISA Primary Screen; activity change, % at 57.5 µM; THP-1 LPS/ATP IL-1B secretion, AlphaLISA, 16 h; stronger effect = lower value; 360,000 tested, 4.7% active; in the data active means activity change below about -50%; inconclusive means mostly about -30% to -49%
#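 THP-1 cells pretreated 1 hr with compounds (up to 57.5 uM final), then stimulated with LPS (250 ng/mL final) plus ATP (1.25 mM final); secreted IL-1B measured by AlphaLISA after 16 hr, decreased signal indicating inhibition.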
# HepG2 viability: qHTS for Inhibitors of TGF-b: Cytotox Counterscreen; HepG2 CAGA-GFP viability, ATP luminescence, 18 h; 410,000 tested, 0.76% active; Potency, µM (series often up to 46.1 µM), hits mostly cytotoxic
#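 HepG2 CAGA-GFP cells (1000/well, DMEM with 1% FBS) received compound, then TGF-beta at 500 pg/mL final, and were incubated 18 hours at 37 degrees C. Viability was read by CellTiter-Glo luminescence. Media-only wells were set as complete cell-killing and DMSO as no toxicity.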
# TGFb inhibitor: qHTS for Inhibitors of TGF-b; HepG2 CAGA-GFP TGF-b/SMAD3 reporter, GFP fluorescence, 18 h; TGF-beta stimulated, 500 pg/mL final; Potency, µM (doses to about 46.1 µM), actives largely listed as inhibitors; 410,000 tested, 1.2% active; further: nearly all actives have a fitted effect of over 65% in size
#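 HEPG2 CAGA-GFP, 1000 cells/well; 2 h settle, 37 C; cpd via pin tool; TGF-b 500 pg/mL final; 18 h, 37 C; GFP imaging ex488/em500-530; %Activity normalised to -TGF-b and +DMSO controls; CRC fit, curve class.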
# TDP1 cell noCPT: qHTS for Inhibitors of human tyrosyl-DNA phosphodiesterase 1 (TDP1): qHTS in cells in absence of CPT. DT40 Tdp1-/- hTDP1 cells, no CPT, ATP luminescence, 48 h. Potency, µM (doses to about 46.2 µM), usual class: inhibitors. 420,000 tested, 15% active; further: nearly all actives have a fitted effect of over 55% in size
#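 Cells were dispensed at 400 per well, compounds added by pin tool, plates incubated ≥48 hr at 37 °C, then CellTiter-Glo added for 30 min at room temperature before luminescence reading. Line: DT40 Tdp1-/- complemented with hTDP1; camptothecin omitted.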
# TDP1 cell CPT: qHTS for Inhibitors of human tyrosyl-DNA phosphodiesterase 1 (TDP1): qHTS in cells in presence of CPT; chicken DT40 Tdp1-/-;hTDP1 cells + 20 nM CPT, ATP luminescence, 48 h; Potency, µM (highest dose often 46.2 µM), actives largely listed as inhibitors; 420,000 tested, 12% active; AID 686979, 2013; further: nearly all actives have a fitted effect of over 55% in size
#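 Chicken DT40 Tdp1-/- cells complemented with human TDP1, 400 cells/well, exposed to compounds plus 20 nM camptothecin for at least 48 h at 37 C; viability read as ATP content by CellTiter-Glo luminescence.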
# Numbers stand for hits; n = inactive; u = inconclusive; x = no result given; ! = not confirmed by another sample; [ ] = remark or other dose. Compounds with a hit are over-represented: about 18% of the library has one in this group of screens. Unless noted, the call rests on the fitted dose curve; in most records, active means well fitted curve in the direction sought with a large enough effect; inconclusive means small, poorly fitted or top-dose-only effect, or another doubt; inactive means no such curve, though single readings can be large; an effect the other way counts as inactive or inconclusive.
SMILES,TDP1 block,IL1B secr inh,HepG2 viability,TGFb inhibitor,TDP1 cell noCPT,TDP1 cell CPT
CCc1ccc2c(c1)C1(C(=O)N2)N2CCCC2C(C(=O)c2ccc3ccccc3c2)C12C(=O)Nc1ccccc12 (stereo not drawn),n,-99,10µM,16µM,u,u
O=C(Nc1ccc(Cl)cc1)N1CCC(CN2CCCCCC2)CC1,n,x,n,n,23µM,u
COc1ccc2[nH]c(S(=O)Cc3ncc(C)c(OC)c3C)nc2n1 (stereo not drawn),x,x,x,x,26.6µM,u
N#Cc1c(-c2ccccc2)nc(SCc2nc(N)nc(N3CCCCC3)n2)[nH]c1=O,n,n,n,n,u,12µM
CCCSc1nnc(NC(=O)Nc2ccc(C)cc2)s1,n,n,n,n,u,u
CC1=NN(C(=O)c2csc(C(C)C)c2)C(O)(C(F)(F)F)C1 (stereo not drawn),n,n,n,u,1µM,0.73µM
CCCC[C@H]1COCCS(=O)(=O)N1Cc1ccc(F)cc1,x,n,n,n,u,u
CCOc1ccc(-c2noc([C@@H]3O[C@H](CO)[C@@H](O)[C@H]3O)n2)cc1,x,-58,n,n,u,u
COc1ccc(-c2noc(CN(C(=O)c3cc(OC)c(OC)cc3OC)C(C)C)n2)cc1,n,x,n,u,u,u
O=C(Cn1c(=O)ccc2cc(S(=O)(=O)N3CCCC3)ccc21)Nc1ccccc1,n,x,n,n,n,u
COc1cccc(-c2noc(C3CCCN(C(=O)Cc4ccccc4)C3)n2)c1 (stereo not drawn),n,n,n,u,18µM,18µM
COC(=O)C(NC(=O)CCc1c(C)nc2c(c(C)nn2-c2ccccc2)c1C)C(C)C (stereo not drawn),n,n,n,u,16µM,16µM
NCCCC[C@H](NC(=O)[C@@H]1CCCN1C(=O)[C@@H](N)CCCN=C(N)N)C(=O)N1CCC[C@H]1C(=O)N[C@@H](CCC(N)=O)C(=O)N[C@@H](CCC(N)=O)C(=O)N[C@@H](Cc1ccccc1)C(=O)O,n,x,x,x,x,x
O=C(NCCN1CCC(n2c(=O)[nH]c3ccccc32)CC1)c1ccc(C(F)(F)F)cc1C(F)(F)F,x,n,x,x,4.61µM,5.8µM
CCOc1cc(NC(=O)C2CC2)c(OCC)cc1NC(=O)c1cccc(F)c1,n[0.0935 µM],n,n,n,n,n
O=C(Nc1ccc(F)c(S(=O)(=O)N2CCOCC2)c1)C1CCCCC1,n,n,n,n,u,u
O=C(CCN1CCN(CCO)CC1)Nc1ccc(OCc2ccccc2)cc1,n,n,n,n,n,n
Cc1noc(C)c1C(=O)OCC(=O)Nc1ccc(C(N)=O)cc1,n,n,n,n,n,n
CC1Cc2ccccc2N1C(=O)CSc1nnc(-c2ccccc2)c(-c2ccccc2)n1 (stereo not drawn),n,u,n,n,u,21µM
CN(C(=O)Cn1nnc(-c2ccccc2)n1)C1CCS(=O)(=O)C1 (stereo not drawn),x,n,n,n,n,n
CCCOc1cccc(C2c3c(oc4cc(C)c(C)cc4c3=O)C(=O)N2CCCN2CCOCC2)c1 (stereo not drawn),n,x,n,u,u,u
COc1ccc(NCc2cccn2-c2nnc(N3CCOCC3)s2)c(OC)c1,n,x,n,n,n,n
COc1ccc(/C=C2\CCc3ccccc3C2=O)cc1Cn1cccn1,n,u,n,u,u,21µM
Cc1ccc2nc3c(cc(S(=O)(=O)c4ccccc4)c(=N)n3Cc3ccco3)c(=O)n2c1,n,-52,n,n,u,n
CCN(Cc1ccccc1)c1ccc(/C=C/c2ccnc3ccccc23)cc1,x,x,n,n,11µM,u
SMILES,TDP1 block,IL1B secr inh,HepG2 viability,TGFb inhibitor,TDP1 cell noCPT,TDP1 cell CPT
CCOC(=O)N1CCN(C(=O)C2CCN(S(=O)(=O)c3c(C)cc(C)cc3C)CC2)CC1,n,n,n,n,18µM,u
O=C(COc1ccc(S(=O)(=O)N2CCOCC2)cc1)NCCCn1ccnc1,n[0.0935 µM],n,n,n,n,n
CCCCOc1ccc(C(=O)Nc2ccc3c(c2)OCO3)cc1,n,n,n,n,n,n
CCOC(=O)N1CCc2c(sc3c2c(=O)n(-c2ccc(Cl)cc2)c(=O)n3CC(=O)Nc2ccccc2)C1,n,x,n,n,u,u
O=S(=O)(NCC1CCCO1)c1ccc(-c2ccc(S(=O)(=O)NCC3CCCO3)cc2)cc1 (stereo not drawn),n,n,n,u,1.8µM,0.65µM
COc1ccc(-c2cc(C(F)(F)F)nc(SCC(=O)Nc3sc4c(c3C#N)CCC4)n2)cc1,n,n,n,n,5.8µM,u
O=C(Cn1cncc1-c1ccc([N+](=O)[O-])cc1)Nc1cccc2ccccc12,n,n,n,u,n,u
COc1ccc(C(=O)NCc2cccnc2)cc1,n,n,n,n,n,n
Cc1ccc(OCC(=O)Nc2ccc(S(=O)(=O)N3CCCC3)cc2)cc1,n,n,n,n,n,n
CN(Cc1ccccc1)C(=O)CN1C(=O)NC2(CCCc3sccc32)C1=O (stereo not drawn),x,n,n,n,n,n
COc1cc(OC)nc(Nc2nc(C(N)Cc3ccc(F)cc3)cs2)n1 (stereo not drawn),x,x,n,u,23µM,21µM
Cc1ccccc1-c1nc(C(=O)NCC2CCCO2)cc2c1[nH]c1ccccc12 (stereo not drawn),x,-51,n,n,18µM,12µM
CC(=O)c1c(C)[nH]c(C(=O)Nc2cccnc2)c1C,n,n,n,n,n,n
NC(Cc1ccc(C(F)(F)F)cc1)c1csc(Nc2cc(NCc3ccco3)ncn2)n1 (stereo not drawn),x,u,20µM,u,16µM,21µM
CCOC(=O)N1CCN(Cc2nc3cc(NC(=O)CC)ccc3n2C(C)C)CC1,n,x,n,8.91µM,0.731µM,0.92µM
Cc1cccn2c(=O)cc(COc3cccc(NC(=O)Nc4cccc(Cl)c4)c3)nc12,n,x,n,n,n,n
CSc1ccc(CN(C)CC(=O)NC(=O)NCCC2=CCCCC2)cc1,n,n,n,u,u,u
CCOc1ccc(CN(C(=O)c2ccccn2)c2ccc(OC)c(Cl)c2)cc1,n[0.0935 µM],n,n,n,u,u
CCC(C)n1cnc2c(c1=O)c1nc3ccccc3nc1n2Cc1ccc(OC)cc1 (stereo not drawn),n,n,n,u,15µM,u
COc1ccc(OC)c(CCNC(=O)c2csc3c2CCCCC3)c1,n,x,n,n,u,u
CCOc1ccc(C(=O)Nc2ccc3c(c2)OCCO3)cc1OC,n,n,n,n,n,u
CC(=O)n1cc(N(C(=O)CCl)c2ccc(C)cc2)c2ccccc21,n,-95,5µM,5.6µM,1.6µM,3.3µM
COc1ccc(CCNC(=O)CCS(=O)(=O)c2ccc3c(c2)NC(=O)CO3)cc1OC,n,n,n,n,n,n
CC(=O)C(C(C)=O)c1c(Cl)c(O)c(O)c2c(C(=O)c3ccccc3)coc12,n,n,n,u,3.7µM,4.6µM
COc1ccc(CCNc2ncnc3c2cnn3-c2ccc(C)c(Cl)c2)cc1,n,x,n,u,u,20.6µM
CC(=O)Nc1ccc(NC2=Nc3ccccc3N3C2=Nc2c(c(C)nn2-c2ccccc2)C3c2ccccc2)cc1 (stereo not drawn),n,n,n,n,2.3µM,2.6µM
CCOc1ccc(CN=C(N)N=C(N)N)cc1Cl,n,n,n,n,5.8µM,12µM
